Where “and” joins values, the source holds several entries; their conditions need not be identical. Identical values can stand only once. Records with an inconclusive call do not appear. Some structures have more than one record in an assay (separate samples or runs), and their calls can disagree. Calls of active or inactive are those of the source. Rule for the calls, unless noted: active = hit-call score of the fitted dose curve at least 0.9, where 1 is the maximum; inconclusive = response in the unintended direction; inactive = score below 0.9.
Experiments:
[1] = Tanguay_ZF_120hpf_SWIM_legacy: (Legacy) Oregon State University Tanguay Lab 120 Hour Post-fertilization zebrafish Assay for Swim Bladder Malformation (AID 2283654);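 note: swim bladder malformation in each larva scored yes or no under brightfield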
In short: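 Dechorionated wild-type Tropical 5D zebrafish embryos, one per well from 6 hpf, were statically exposed at 28C until 120 hpf in 0.64% DMSO. Swim bladder malformation scored as present/absent by brightfield microscopy; not scored in dead larvae.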

[2] = Tanguay_ZF_120hpf_TRUN_legacy: (Legacy) Oregon State University Tanguay Lab 120 Hour Post-fertilization zebrafish Assay for Truncated Body (AID 2283655)
In short: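 Truncated body is recorded as a binary endpoint at 120 hpf by brightfield imaging of wild-type 5D larvae. Exposure runs statically from 6 hpf at 28C with 0.64% DMSO; embryos dying earlier are not scored.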

[3] = CCTE_Padilla_ZF_144hpf_TERATOSCORE: (Legacy) CCTE's 144 Hour Post-fertilization zebrafish Assay Teratoscore, Padilla Lab (AID 2283679; active = hit-call score of the fitted dose curve at least 0.9, where 1 is the maximum; inactive = score below 0.9;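 for AC50: zebrafish embryos with chorions exposed by immersion from 6-8 hpf to 5 dpf with daily renewal; teratogenicity score from eye scoring of death hatching and malformations at 144 hpf; higher score means more developmental defects relative to DMSO baseline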)
In short: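 Larvae scored by eye at 144 hpf for death, hatching and malformations after a day in clean Hanks'. Before that, daily-renewed exposure at 80 uM (0.4% DMSO, 26C) from roughly 6-8 hpf through 5 dpf, 4 embryos per chemical.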

[4] = STM_H9_OrnithineISnorm_perc: Stemina devTOX quickPredict H9 human embryonic stem cell (hESC)-based Assay for Ornithine (ORN) Metabolite Biomarker, Normalized (AID 2283712; active = hit-call score of the fitted dose curve at least 0.9, where 1 is the maximum; inactive = score below 0.9;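 note: ornithine released into spent medium during last day measured by mass spectrometry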)
In short: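 Cells: undifferentiated H9 hESC. Dosing: 72 h, media replaced every 24 h. Sample: final 24-h conditioned media, 40% acetonitrile. Read: UPLC-HRMS ornithine area vs 13C standard, % DMSO control.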

[5] = read-out: kallikrein-3 (KLK3), KLK3 (gene 354); test: LTEA_HepaRG_KLK3: Life Technologies and Expression Analysis (LTEA) Assay for kallikrein-3 (KLK3) using HepaRG (AID 2283652; active = hit-call score of the fitted dose curve at least 0.9, where 1 is the maximum; inactive = score below 0.9); details: mRNA level, 48 h; actives raise or lower the signal
In short: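 Differentiated human HepaRG cells in serum-free induction medium exposed 48 h in duplicate, eight-point half-log series from 100 uM in 0.5% DMSO. KLK3 mRNA by qRT-PCR, normalised to ACTB, GAPDH, POLR2A; bidirectional fit versus DMSO.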

[6] = read-out: solute carrier (SLC22A6), SLC22A6 (gene 9356); test: LTEA_HepaRG_SLC22A6: Life Technologies and Expression Analysis (LTEA) Assay for solute carrier (SLC22A6) using HepaRG (AID 2283653; active = hit-call score of the fitted dose curve at least 0.9, where 1 is the maximum; inactive = score below 0.9); details: mRNA level, 48 h; actives raise or lower the signal
In short: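 Read-out is SLC22A6 transcript level by qRT-PCR, normalised to three housekeeping genes and fitted for gain or loss relative to 0.5% DMSO vehicle. Human HepaRG cells received chemicals at up to 100 uM for 48 h.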

[7] = read-out: solute carrier (SLC10A1), SLC10A1 (gene 6554); test: LTEA_HepaRG_SLC10A1: Life Technologies and Expression Analysis (LTEA) Assay for solute carrier (SLC10A1) using HepaRG (AID 2283657; active = hit-call score of the fitted dose curve at least 0.9, where 1 is the maximum; inactive = score below 0.9); details: mRNA level, 48 h; actives raise or lower the signal
In short: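 HepaRG cells (single lot) exposed 48 h in serum-free induction medium, 8-point half-log series from 100 uM top in 0.5% DMSO, duplicate. SLC10A1 mRNA by qRT-PCR normalised to ACTB, GAPDH, POLR2A; bidirectional fit versus DMSO.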

[8] = read-out: matrix metalloproteinase-1 (MMP1), MMP1 (gene 4312); test: LTEA_HepaRG_MMP1: Life Technologies and Expression Analysis (LTEA) Assay for matrix metalloproteinase-1 (MMP1) using HepaRG (AID 2283658; active = hit-call score of the fitted dose curve at least 0.9, where 1 is the maximum; inactive = score below 0.9); details: mRNA level, 48 h; actives raise or lower the signal
In short: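 HepaRG, ~100,000 cells/well, 48 h pre-culture; serum-free induction medium; test chemical 8 conc (max 100 uM, half-log), duplicate, 48 h; 0.5% DMSO; qRT-PCR MMP1, housekeeping-normalized; gain/loss fit vs DMSO.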

[9] = read-out: Cytochrome P450 (CYP24A1_1), CYP24A1 (gene 1591); test: LTEA_HepaRG_CYP24A1_1: Life Technologies and Expression Analysis (LTEA) Assay for Cytochrome P450 (CYP24A1_1) using HepaRG (AID 2283671; active = hit-call score of the fitted dose curve at least 0.9, where 1 is the maximum; inactive = score below 0.9); details: mRNA level, 48 h; actives raise or lower the signal
In short: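 Differentiated human HepaRG cells in serum-free induction medium, exposed 48 h in duplicate to eight half-log concentrations from 100 uM top, 0.5% DMSO. Transcript measured by TaqMan qRT-PCR, normalised to ACTB, GAPDH, POLR2A; bidirectional fitting versus DMSO.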

[10] = CCTE_Simmons_CellTiterGLO_HEK293T: Viability Assessment in CCTE's Assays for Thyroperoxidase (TPO) Inhibition, Simmons Lab (AID 2283665);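 for AC50: cells exposed to compound for 24 h before readout; actives reduce ATP signal below DMSO vehicle meaning cytotoxicity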
In short: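 Cytotoxicity counter-screen: human HEK293T cells in low-serum (1% FBS) medium receive test chemical, 5 nM to 87.5 uM final, for 24 h; ATP is quantified by luciferase luminescence.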

SMILES: CCN1CCC2(CC1)COc1cc3c(cc12)N(C(=O)c1ccc(-c2ccc(-c4nnc(C)o4)cc2C)cc1)CC3
- outcome [1]: inactive
- outcome [2]: inactive
- AC50 [3]: 54 µM (active)
- outcome [3]: inactive
- AC50 [4]: 8.53 µM (active)

SMILES: O=C(O)C(F)(F)C(F)(F)C(F)(F)C(F)(F)C(F)(F)C(F)(F)C(F)(F)C(F)(F)C(F)(F)C(F)(F)F
- outcome [5]: inactive
- outcome [6]: inactive
- outcome [2]: inactive
- AC50 [7]: 47.8 µM (active)
- outcome [8]: inactive
- outcome [9]: inactive
- AC50 [3]: 8.02 µM (active)

SMILES: CC12CC1(C)C(=O)N(c1cc(Cl)cc(Cl)c1)C2=O (stereo not drawn)
- outcome [1]: inactive
- outcome [2]: inactive
- outcome [10]: inactive
- outcome [3]: inactive
- AC50 [4]: 61 µM (active)

SMILES: O=C(O)C(F)(F)C(F)(F)C(F)(F)C(F)(F)C(F)(F)C(F)(F)F
- outcome [1]: inactive

SMILES: O=C(O)C(Cl)(Cl)Cl
- outcome [1]: inactive
- outcome [2]: inactive
- outcome [10]: inactive
- outcome [3]: inactive
- outcome [4]: inactive

SMILES: CC(=O)[O][Hg][c]1ccccc1
- outcome [1]: inactive
- outcome [2]: inactive
- AC50 [3]: 0.066 µM (active)
- AC50 [4]: 0.476 µM (active)

SMILES: O=C(Nc1ccc2[nH]ccc2c1)c1cc2cc(F)ccc2n1Cc1cccc(F)c1
- outcome [1]: inactive
- outcome [2]: inactive
- AC50 [10]: 0.753 µM (active)
- AC50 [4]: 3.5 µM (active)

SMILES: C=CC(=O)OCCCCCC(C)C
- outcome [1]: inactive
- outcome [2]: inactive

SMILES: CC(C)(OO)c1ccccc1
- outcome [1]: inactive
- outcome [2]: inactive

SMILES: CC(C)(c1ccccc1)c1ccc(O)c(C(C)(C)c2ccccc2)c1
- outcome [1]: inactive
- outcome [2]: inactive
- AC50 [10]: 5.35 µM (active)
- AC50 [3]: 4.58 µM (active)

SMILES: CCOP(=S)(OCC)SCSP(=S)(OCC)OCC
- outcome [1]: inactive
- outcome [2]: inactive
- AC50 [10]: 46.6 µM (active)
- AC50 [3]: 5.5 µM (active)

SMILES: Cc1ccccc1N
- outcome [1]: inactive
- outcome [2]: inactive
- outcome [10]: inactive

SMILES: C=C(C)C(=O)[O][Sn]([CH2]CCC)([CH2]CCC)[CH2]CCC
- outcome [1]: inactive
- outcome [2]: inactive
- AC50 [3]: 0.0483 µM (active)
- AC50 [4]: 0.494 µM (active)

SMILES: CCC(=O)C(CC(C)N(C)C)(c1ccccc1)c1ccccc1 (stereo not drawn)
- outcome [1]: inactive
- outcome [2]: inactive

SMILES: NC(=O)O
- outcome [5]: inactive
- outcome [6]: inactive
- outcome [1]: inactive
- outcome [2]: inactive
- outcome [7]: inactive
- outcome [8]: inactive
- outcome [9]: inactive
- outcome [3]: inactive

SMILES: CC(C)(C)CC(C)(C)c1ccc(O)cc1
- outcome [1]: inactive
- outcome [2]: inactive
- AC50 [10]: 9.53 µM (active)
- AC50 [3]: 4.55 µM (active)

SMILES: CCC(C)(C)c1ccc(O)c(C(C)(C)CC)c1
- outcome [1]: inactive
- outcome [2]: inactive
- AC50 [10]: 0.847 µM (active)
- AC50 [3]: 4.87 µM (active) and 4.82 µM (active)

SMILES: ClCC(Cl)CCl
- outcome [1]: inactive
- outcome [2]: inactive
- outcome [3]: inactive
- outcome [4]: inactive

SMILES: COc1cc(-c2ccc(N)c(OC)c2)ccc1N
- AC50 [1]: 95.5 µM (active)
- outcome [2]: inactive
- AC50 [3]: 52.6 µM (active) and 79.3 µM (active)

SMILES: Oc1cccc2cccnc12
- outcome [6]: inactive
- outcome [7]: inactive
- outcome [8]: inactive
- AC50 [10]: 15.8 µM (active) and 53.8 µM (active)
- outcome [9]: inactive
- AC50 [3]: 4.78 µM (active)

SMILES: ClC1(Cl)C2(Cl)C3(Cl)C4(Cl)C(Cl)(Cl)C5(Cl)C3(Cl)C1(Cl)C5(Cl)C24Cl (stereo not drawn)
- outcome [5]: inactive
- outcome [6]: inactive
- outcome [1]: inactive
- outcome [2]: inactive
- AC50 [7]: 1.22 µM (active)
- outcome [8]: inactive
- outcome [9]: inactive
- outcome [4]: inactive

SMILES: CCCCCCCCc1ccc(O)cc1
- outcome [1]: inactive
- outcome [2]: inactive
- AC50 [10]: 22.6 µM (active)
- AC50 [3]: 5.21 µM (active)

SMILES: OCc1ccco1
- outcome [10]: inactive

SMILES: C[C@@H]1C[C@@H]([C@H](O)CC2CC(=O)NC(=O)C2)C(=O)[C@@H](C)C1
- outcome [2]: inactive
- AC50 [3]: 6 µM (active)
- AC50 [4]: 4.59 µM (active)

SMILES: CCOP(=S)(OCC)Oc1nc(Cl)c(Cl)cc1Cl
- outcome [2]: inactive
- AC50 [10]: 17.9 µM (active)
- AC50 [3]: 4.72 µM (active)

SMILES: CC(C)(c1ccc(OCC2CO2)cc1)c1ccc(OCC2CO2)cc1 (stereo not drawn)
- AC50 [10]: 83.7 µM (active)

SMILES: NNC(=S)NN
- outcome [10]: inactive

SMILES: C[C@]12CCC(=O)C[C@@H]1CC[C@@H]1[C@@H]2CC[C@]2(C)[C@@H](O)CC[C@@H]12
- outcome [2]: inactive
- AC50 [3]: 11.6 µM (active)

SMILES: C[C@H]1CCCC(=O)CCC/C=C/c2cc(O)cc(O)c2C(=O)O1
- AC50 [10]: 89.2 µM (active)

SMILES: CCOC(=O)Nc1cccc(OC(=O)Nc2ccccc2)c1
- AC50 [10]: 16.6 µM (active)

SMILES: CN(C)N=O
- outcome [2]: inactive
- outcome [3]: inactive

SMILES: O=C1C2(Cl)C3(Cl)C4(Cl)C(Cl)(Cl)C5(Cl)C3(Cl)C1(Cl)C5(Cl)C24Cl (stereo not drawn)
- AC50 [2]: 15.2 µM (active)
- AC50 [3]: 3.4 µM (active)

SMILES: CC(C)c1cccc(C(C)C)c1O
- AC50 [10]: 84.6 µM (active)

SMILES: Cc1ccc(N)cc1Cl
- AC50 [10]: 18.4 µM (active)

SMILES: CC(C)(C)c1cc(O)ccc1O
- outcome [2]: inactive
- AC50 [10]: 85.6 µM (active) and 25.9 µM (active) and 27.6 µM (active)
- outcome [10]: inactive
- AC50 [3]: 14.4 µM (active)
- outcome [4]: inactive

SMILES: Clc1ccc(C2(Cn3cncn3)CC(Br)CO2)c(Cl)c1 (stereo not drawn)
- AC50 [10]: 95.2 µM (active)
